Bioassay records: PubChem, several laboratories
Plk1 PBD FP – inhibitors of human Plk1 polo box domain binding; Plk1 PBD phosphopeptide binding, fluorescence polarization; hit rate 0.13% among 97,000; AID 693; inhibition, %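 (tested at about 20 µM)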; in the data active means inhibition above about 34%, passing the limit was not always enough
CYP2C9 act – increases human cytochrome P450 2C9 activity | hit rate 1.4% among 96,000 | P11712 | AID 1024 | recombinant CYP2C9, luciferin-H conversion, luminescence; stronger effect = higher value; factor 1 = untreated enzyme, 0 = blocked | activation factor at 5 µM;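 active means activation factor of 2 or more for CYP2C9 at a 5 µM dose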
PLK1 kinase inh – inhibitors of human PLK1 kinase; P53350; recombinant PLK1 kinase, TR-FRET peptide phosphorylation; inhibition, % at 10 µM; hit rate 0.53% among 97,000;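 active means inhibition of 50% or more in the single-concentration screen; inactive means inhibition below 50%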
CYP2C9 inh – human CYP2C9 inhibition | hit rate 20% among 96,000 | AID 777 | CYP2C9 Supersomes, luciferin-H conversion, luminescence | P11712 | inhibition, % at 5 µM;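 active means blocking of liver enzyme CYP2C9 beyond about 50% at 5 µM, limit read from the data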
CYP2C19 activ – increases human CYP2C19 enzyme activity; P33261; recombinant CYP2C19, luciferin-H EGE luminescence; stronger effect = higher value; 0 = fully inhibited enzyme, 1 = untreated enzyme; activation factor at 5 µM; 96,000 tested, under 10 active;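 active means activation factor of at least 2 at 5 µM in the primary screen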
CYP2C19 inh – inhibitors of human CYP2C19 | AID 778 | inhibition, % at 5 µM | CYP2C19 Supersomes, luciferin-H EGE luminescence, 30 min | hit rate 21% among 96,000 | P33261;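 active means CYP2C19 inhibition above a set limit at 5 µM in the primary screen, cut at about 50% in these data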
Large screens that a line does not name were inactive. The list is not random: actives were taken first. Their share in the collection is about 28%.

CCN(CC)C(=O)C1CCN(S(=O)(=O)c2ccc(C3CNC(=O)C3)cc2)CC1 (stereo not given)	none
CCC(C)(C)n1nnnc1C(c1ccc(C)cc1)N(Cc1ccco1)Cc1cccs1 (stereo not given)	CYP2C9 inh 90.5
Cc1cc(C)n2nc(SCC#N)nc2n1	none (no result: CYP2C9 act, CYP2C9 inh, CYP2C19 activ, CYP2C19 inh)
O=C(CSc1nnc(-c2ccco2)n1CC1CCCO1)N1CCCCC1 (stereo not given)	CYP2C19 inh 52
COCCn1c(SCC(=O)N(C(C)C)C(C)C)nnc1-c1cc2ccccc2cc1O	none
Nc1cc(C2CCCC2)nn1-c1ccccc1	CYP2C19 inh 92
COc1ccc(-c2nc(C#N)c(N3CCOCC3)o2)cc1OC	none (no result: Plk1 PBD FP, PLK1 kinase inh)
N#Cc1c(NC(=O)Cn2c(=O)oc3ccccc32)oc(-c2ccccc2)c1-c1ccccc1	CYP2C9 inh 76
CN1CCC(N(C)C(=O)CCc2nc3ccccc3c(=O)[nH]2)CC1	none
O=C(O)c1cc2n(n1)C(C(F)(F)F)CC(c1ccco1)N2 (stereo not given)	CYP2C9 inh 62
CC(C)Cc1cc(C(=O)N2CCN(c3ccc(F)cc3)CC2)no1	CYP2C9 inh 65, CYP2C19 inh 76 (no result: Plk1 PBD FP, PLK1 kinase inh)
CCn1c(-c2ccsc2)nc2c1c(=O)[nH]c(=O)n2Cc1ccccc1	CYP2C19 inh 51.5 (no result: Plk1 PBD FP, PLK1 kinase inh)
Cc1ccc(-n2c(C)nnc2SCC(=O)N2CCc3ccccc3C2)cc1C	none (no result: CYP2C9 act, CYP2C9 inh)
O=C(NNC(=O)C1CCCCC1)C(=O)NC1CCCCC1	none
COc1ccc(C2=NC(C(F)(F)F)(C(F)(F)F)c3c(n(C)c(=O)n(C)c3=O)N2)cc1	none
Cc1cc(SCNC(=O)c2ccccc2)ncn1	none (no result: Plk1 PBD FP, PLK1 kinase inh)
COc1ccc(C)cc1NC(=O)CN1CCN(S(=O)(=O)c2ccc(Cl)cc2)CC1	CYP2C9 inh 64.7, CYP2C19 inh 65.8
Cc1ccc(-n2cc(C(=O)c3ccccc3O)cn2)cc1	CYP2C19 inh 61
Cc1cc(NC(=O)CSc2nnnn2Cc2ccccc2)no1	none (no result: CYP2C9 act, CYP2C9 inh, CYP2C19 activ, CYP2C19 inh)
C=CCc1ccc(OCc2ccc(C(=O)OC)o2)c(OC)c1	CYP2C9 inh 68
Cc1c(C(=O)OCCOC(C)C)[nH]c2c1C(=O)CC(c1ccco1)C2 (stereo not given)	CYP2C9 inh 75.0 (no result: Plk1 PBD FP, PLK1 kinase inh)
COc1cc2c(cc1NC(=O)CN1CCN(S(=O)(=O)c3ccc(C)cc3)CC1)oc1ccccc12	none
COc1cc(C)c(S(=O)(=O)NCc2ccc3c(c2)OCO3)cc1C	CYP2C9 inh 84, CYP2C19 inh 100
Cc1noc(C)c1S(=O)(=O)N(CCc1ccccc1)Cc1ccccc1	CYP2C9 inh 76
Cc1ccc(C(=O)N(c2c(C)n(C)n(-c3ccccc3)c2=O)C(C)C)cc1	none
CCOc1ccc(OCC)c(NC(=O)C2CCCN2S(=O)(=O)c2cccc3cccnc23)c1 (stereo not given)	none
CCC1=Nc2ccccc2NC2=C1C(=O)CCC2	CYP2C19 inh 63
Cc1cccc(C(=O)N2CCN(c3ccc([N+](=O)[O-])c(NCc4ccco4)c3)CC2)c1	CYP2C9 inh 78, CYP2C19 inh 78
CC(=O)Nc1cccc(-c2nnc(SCc3ccccc3C#N)n2C)c1	CYP2C19 inh 62
COc1ccc(F)cc1CN1CCN(C(=O)CCC(=O)Nc2nnc(C(C)C)s2)CC1	none
C/C(=N\NC(=S)Nc1ccc(F)cc1)C1CC1	CYP2C9 inh 57, CYP2C19 inh 69
COc1ccc(S(=O)(=O)Nc2ccc(O)c(Sc3ncn[nH]3)c2)cc1	none (no result: CYP2C9 act, CYP2C9 inh, CYP2C19 activ, CYP2C19 inh)
O=c1[nH]c2ccccc2n2c(-c3ccncc3)nnc12	none
Cc1cccc(NC(=O)NC(C)C(c2cccs2)N2CCOCC2)c1 (stereo not given)	CYP2C19 inh 82.6
Cc1cccc(OCCCC(=O)Nc2nccs2)c1	CYP2C19 inh 76
COc1cc(CNCCO)ccc1OCC(=O)Nc1ccc(Br)cc1	none
Cc1c(NC(=O)c2noc3c2CCc2ccccc2-3)c(=O)n(-c2ccccc2)n1C	none (no result: CYP2C9 act, CYP2C9 inh, CYP2C19 activ, CYP2C19 inh)
CCC(=O)N1CCCc2cc(S(=O)(=O)N3CCN(c4ccccc4F)CC3)ccc21	CYP2C9 inh 100, CYP2C19 inh 96
CC(c1cccnc1)N(C(=O)Nc1ccccc1)C1CCCCC1 (stereo not given)	none
CC1(C)NC(=O)N(c2ccccc2Cl)C1(C)NO (stereo not given)	none (no result: Plk1 PBD FP, PLK1 kinase inh)
Cc1cc(C(=O)NCc2ccccc2)no1	none
COC(=O)c1cc(OC)c(OC)cc1NC(=S)N1CCN(c2ccccc2)CC1	CYP2C9 inh 54, CYP2C19 inh 100
Cc1sc2nc(SCC(=O)NCCOCCO)n(C)c(=O)c2c1C	none (no result: Plk1 PBD FP, PLK1 kinase inh)
C=CCn1c(CNC(=O)c2ccco2)nnc1SCC(=O)Nc1cccc(Br)c1	none
CCOCCCN1C(=O)C(O)=C(C(C)=O)C1c1cccs1 (stereo not given)	none (no result: CYP2C9 act, CYP2C9 inh, CYP2C19 activ, CYP2C19 inh)
O=C(c1ccccc1CCc1ccccc1)N1CCOCC1	none
